GPR151 activ – activators of human GPR151, primary screen, cell-based, PathHunter beta-arrestin, luminescence. PathHunter beta-arrestin GPR151 cells. activation, % at 11.2 µM. G-protein coupled receptor 151 (Homo sapiens), Q8TDV0. 650,000 compounds, 1% hits; in the data active = activation above about 4.9%;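 note: 0% = median of compound wells and 100% = cells with positive control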
TEAD-YAP block – TEAD-YAP interaction inhibition, primary screen, TEAD-YAP interaction inhibitor project, luminescence, HEK-TIYL cells; TEAD-Gal4/YAP UAS-luciferase luminescence; inhibition, % at 9.12 µM; 640,000 compounds, 1.4% hits; AID 1259422, 2018; in the data active = inhibition above about 32%;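 note: 0% = median of test compound wells and 100% = reference inhibitor wells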
MITF inh – MITF inhibitors, primary screen, biochemical, AlphaScreen, human | Microphthalmia-associated transcription factor (Homo sapiens), O75030 | AlphaScreen MITF homodimerization, bead proximity signal | inhibition, % at 2.6 µM | 650,000 compounds, 0.91% hits | AID 1259374, 2018; in the data active = inhibition above about 50%;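 note: 0% = vehicle wells with protein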
Target sequence (O75030 whole entry, looked up): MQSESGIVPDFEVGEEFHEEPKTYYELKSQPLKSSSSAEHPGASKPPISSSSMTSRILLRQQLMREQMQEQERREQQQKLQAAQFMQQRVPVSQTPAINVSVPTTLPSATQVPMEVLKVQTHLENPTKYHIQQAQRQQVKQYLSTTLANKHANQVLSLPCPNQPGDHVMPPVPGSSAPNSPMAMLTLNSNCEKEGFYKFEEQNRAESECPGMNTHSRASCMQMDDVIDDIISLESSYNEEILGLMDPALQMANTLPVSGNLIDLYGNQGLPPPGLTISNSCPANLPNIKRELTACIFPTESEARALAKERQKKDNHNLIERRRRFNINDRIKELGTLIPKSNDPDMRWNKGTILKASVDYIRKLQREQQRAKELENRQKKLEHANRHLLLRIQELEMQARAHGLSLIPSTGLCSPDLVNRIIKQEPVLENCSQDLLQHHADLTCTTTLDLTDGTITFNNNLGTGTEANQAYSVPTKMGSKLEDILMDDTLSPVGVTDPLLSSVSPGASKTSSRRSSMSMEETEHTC
FBW7 activator – FBW7 E3 ligase activators, primary screen, biochemical, AlphaScreen, human | normalized activity (activation), % at 26.1 µM | AlphaScreen FBW7–phospho-cyclin E peptide binding, activator screen | 650,000 compounds, 0.13% hits; in the data active = normalized activity above about 1.9%;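 note: purified mutant Fbw7 with reduced substrate affinity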
* = called active by the depositor. In the library only some 3.5% were active in any assay of this set; here they are far more common.

SMILES	GPR151 activ	TEAD-YAP block	MITF inh	FBW7 activator
Cc1cc(C(=O)N/N=C(\CCC(=O)O)c2cccs2)c2ccccc2n1	0	51*	11	0
COc1cc(Nc2nc(-c3ccccc3)nc3nc[nH]c23)cc(OC)c1OC	0	60*	5	0
O/N=C/c1ccc[n+](C/C=C/c2ccccc2)c1	-1	3	16	0
COc1cc2nc(Nc3ccnn3C)nc(Nc3cc(OC)c(OC)c(OC)c3)c2cc1OC	1	64*	8	0
CC1=Nc2cc(C(=O)NCCN(C)C)ccc2Sc2ccc(Br)cc21	-1	60*	10	0
O=c1oc2ccccc2cc1-c1cn2c(n1)sc1ccccc12	0	80*	-4	0
CN1C(=O)c2ccc(NC(=O)c3ccccc3Br)cc2C1=O	-1	-5	2	2.0*
CCN(C(=O)Cn1ncc2c(=O)oc3ccccc3c21)c1cccc(Cl)c1	0	11	8	0
COc1ccc(-c2csc(Nc3cccc(O)c3)n2)cc1	1	41*	12	0
N#C/C(=C\c1cn(CC(=O)Nc2ccc(F)cc2)c2ccccc12)C(N)=O	0	-8	1	0
CCOC(=O)c1cnn(-c2ccccc2)c1NC(=O)CSc1nc2ccccc2o1	1	-9	-6	0
CCCCN1C(=O)c2cccc3c(N)ccc(c23)C1=O	2	-20	-22	1
CC(C)N(CCNc1nc(NC2CCC(O)CC2)nc2c1ncn2-c1ccsc1)C(C)C (stereo unspecified)	-1	74*	0	0
O=C(/C=C/c1ccco1)OCC(=O)N1CCCC1	3	3	17	0
CC1CN(c2ncn(-c3ccc(Nc4ncc5ccc(-c6cnn(C)c6)c(Cl)c5n4)cc3)n2)CC(C)O1 (stereo unspecified)	0	57*	21	0
COc1ccc(-c2cccc(C(=O)NCCOc3ccccc3)n2)cc1	1	17	3	8.0*
CCCCN(CCCC)C(=O)Cc1cccs1	1	44*	0	0
CC1(C)CC(=O)c2cc3c(N)c(C(=O)Nc4ccc(F)cc4)sc3nc2C1	-1	-22	12	0
c1ccc(-c2cnc3n2CCCCC3)cc1	0	-12	10	0
O=c1[nH]ncc(NCCN2CCOCC2)c1Cl	1	3	1	0
Cc1ccccc1-c1nc2cc(NC(=O)C(C)C)ccc2o1	1	66*	4	0
O=C(CCCl)Nc1nc2c(s1)CCc1ccccc1-2	1	35*	11	0
O=C1NC(=O)N(c2ccccc2)C(=O)/C1=C\c1ccc(-c2ccc([N+](=O)[O-])cc2)o1	-1	-4	2	0
Cc1cccc(N(CC(=O)NCc2ccccc2)C(=O)CCC(=O)Nc2ccccn2)c1	0	-14	8	1.9*
CN(C)c1ncc(CN2CCN(Cc3ccc(F)cc3)C(CCO)C2)s1 (stereo unspecified)	4	-7	-2	0
SMILES	GPR151 activ	TEAD-YAP block	MITF inh	FBW7 activator
Cc1nc2c(-c3ccc(Cl)cc3)c(C)nn2c(N)c1-c1ccccc1	-1	34*	20	1
Cc1cc(Cl)ccc1OCC(=O)Nc1ncccn1	1	-19	6	0
Fc1ccccc1-c1cn2c3c(nnc2n1)CCCC3	-1	92*	-1	0
CCOC(=O)c1c(NC(=O)/C=C/C(N)=O)sc(C)c1C	1	45*	6	0
O=C(NCC1Cc2cc(Cl)cc(-c3ncccn3)c2O1)c1ccc(N2CCCC2)cc1 (stereo unspecified)	-1	46*	2	0
Cc1ccc(C(=O)Nc2ccc(S(=O)(=O)N3CCCCC3c3cccnc3)cc2)cc1 (stereo unspecified)	-1	12	-17	0
Cn1c(Nc2cc(C(=O)NCc3cccc(C(F)(F)F)c3)ccn2)nc2ccccc21	1	35*	10	0
CC(c1ccon1)N(C)C(=O)c1cc(COc2cccc3cnccc23)on1 (stereo unspecified)	-1	34*	14	0
O=[N+]([O-])c1ccccc1CN1CCSCC1	0	0	38	0
CC(C)(C)C1=CC(Cl)=C(C(C)(C)C)C(=O)C1=O	0	13	4	0
CCCCn1c(CNC(=O)C23CC4CC(CC(C4)C2)C3)nnc1SC	-1	1	2	0
CC(C)[C@H](NC(=O)c1ccccc1F)C(=O)Nc1ccc2c(c1)OCO2	0	-6	-6	0
CC(=O)C1=C(c2ccccc2)S/C(=C2/C(=S)C(C)(C)Nc3ccc(C)cc32)S1	0	7	57*	0
Cc1ccnc(NC(=S)NC(=O)c2ccccc2)c1	1	34*	-3	0
O=C(CCc1ccccc1)Nc1cc([N+](=O)[O-])ccc1F	0	61*	17	-1
Fc1ccc(-c2nn3c(-c4ccc(Br)cc4)nnc3s2)cc1	1	3	-2	0
O=C(Nc1ccccc1)c1cccc(Br)c1	1	-25	14	0
Cc1cccc(CNCc2ccc(OCC(O)CN(C)Cc3ccccc3)cc2)n1 (stereo unspecified)	0	1	-2	0
COc1cc(NC(=O)c2cnc(N3CCN(c4ccccn4)CC3)s2)cc(OC)c1OC	3	41*	2	0
O=C(c1cccnc1)N1C2C=CC(C2)C1(C(F)(F)F)C(F)(F)F (stereo unspecified)	-2	5	33	0
COc1ccc(-c2nnc3sc(NC(=O)c4ccccc4C)nn23)cc1	2	-2	-5	0
CCOc1cccc(/C=N/NC(=O)c2[nH]nc(-c3ccccc3)c2C)c1O	-1	48*	13	0
COc1cc(OC)c2c(c1)C1C=CCC1C(c1cccc([N+](=O)[O-])c1)N2 (stereo unspecified)	0	8	14	0
Cc1ccc(-c2noc(C3CCN(S(=O)(=O)c4ccccc4)CC3)n2)cc1	0	0	-26	0
COc1ccc(N2C(=O)C(CC(=O)Nc3ccc(Cl)cc3)N(CCCN3CCN(c4cccc(Cl)c4)CC3)C2=S)cc1 (stereo unspecified)	-1	-6	6	0
SMILES	GPR151 activ	TEAD-YAP block	MITF inh	FBW7 activator
CC(=O)c1cccc(-c2nc(NCCc3ccc(O)cc3)c3ncn(-c4ccccc4)c3n2)c1	1	72*	12	0
Cc1ccccc1CN1C(=O)CSc2ccc(C(=O)N3CCOCC3)cc21	1	-6	0	0
N#Cc1c(NC(=O)c2cc(Cl)ccc2[N+](=O)[O-])sc2c1CCC2	3	37*	10	0
COc1ccc(C(=O)Nc2cc(C)c(C)s2)cc1	-6	34*	-9	0
CC(=O)Nc1ccccc1Nc1cc(Nc2ccc3c(c2)CC(=O)N3)ncc1C(F)(F)F	-1	41*	7	0
CCOc1ccc2nc(SCC(=O)Nc3ccc4nc(SCC(=O)OC)sc4c3)sc2c1	-1	13	-2	0
CCOC(=O)C1CCN(C(=O)c2ccc(N3CC4CC(C3)c3cccc(=O)n3C4)c(NC(=O)c3ccc(F)cc3)c2)CC1 (stereo unspecified)	0	6	-1	0
Cc1cc(C(=O)N/N=C/c2ccccc2OC(F)F)c2ccccc2n1	0	34*	8	1
Cc1ccc2nc(SCC(=O)NNC(=O)COc3ccc(Br)cc3)[nH]c2c1	0	-2	-9	0
O=C(N/N=C/c1ccc([N+](=O)[O-])cc1)c1n[nH]c2c1CCC2	-1	54*	-17	0
Cc1ccc(/C=N/Nc2ncnc3nc[nH]c23)cc1	-2	29	9	0

Compound activity deposited in PubChem by The Scripps Research Institute Molecular Screening Center.
